Experimental data from PubChem BioAssay (NCI).
“And” between values parts separate entries of the source, which are not always exact repeats. Identical values can stand only once. The panel holds about 79,000 compounds, 15% with a hit somewhere; the sample as a whole holds those more often. Where a structure was tested more than once in an assay, its records may differ in their call. The source made the active and inactive calls. No stated cut-off is given here; in the data, active means growth inhibition above about 70%; inactive means the rest. Where a SMILES comes first, the peptide text is derived from it. [ ]: non-standard residue; d: D form. ξ: configuration not given here. ξI = CCC(C)C(N)C(=O)O

Tests used:
[1] = NCI Yeast Anticancer Drug Screen. Data for the rad50 strain (AID 155);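 further: 0% = growth of vehicle-only cultures of the same strain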; settings: S. cerevisiae rad50 strain growth inhibition, stronger effect = higher value
Summary of the method: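 DNA repair mutant yeast, compound exposure, growth read-out; inhibition is taken relative to vehicle.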

[2] = NCI Yeast Anticancer Drug Screen. Data for the sgs1 mgt1 strain (AID 161);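 further: 0% = growth of cultures given vehicle only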; settings: S. cerevisiae sgs1 mgt1 strain, stronger effect = higher value
Summary of the method: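 Growth of a repair-deficient yeast mutant was monitored after compound treatment and expressed as inhibition relative to vehicle-treated cultures.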

[3] = NCI Yeast Anticancer Drug Screen. Data for the cln2 rad14 strain (AID 165);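 further: 0% = growth equal to vehicle treated cultures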; settings: S. cerevisiae cln2 rad14 strain, stronger effect = higher value
Summary of the method: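 Yeast strain cln2 rad14, bearing defects in cell cycle control and DNA repair, serves as the test system; values reflect growth inhibition compared with vehicle.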

[4] = NCI Yeast Anticancer Drug Screen. Data for the bub3 strain (AID 167); settings: S. cerevisiae bub3 mutant strain, stronger effect = higher value
Summary of the method: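 In this screen, a yeast mutant lacking normal mitotic checkpoint function is challenged with compound. Relative growth versus vehicle gives the inhibition value.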

[5] = NCI Yeast Anticancer Drug Screen. Data for the mlh1 rad18 strain (AID 175); settings: S. cerevisiae mlh1 rad18 strain growth inhibition, stronger effect = higher value
Summary of the method: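 Steps: expose repair-defective yeast to compound; measure growth; express inhibition against vehicle-treated controls.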

[6] = NCI Yeast Anticancer Drug Screen. Data for the mec2-1 strain (AID 157); settings: S. cerevisiae mec2-1 strain, stronger effect = higher value
Summary of the method: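 Using mec2-1 yeast: add compound, measure growth, express inhibition versus vehicle-treated cultures.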

[7] = NCI Yeast Anticancer Drug Screen. Data for the wt2 strain (AID 169);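 further: 0% = growth of vehicle-treated yeast cultures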; settings: S. cerevisiae wt2 strain growth inhibition, stronger effect = higher value
Summary of the method: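 Treated yeast vs. vehicle-treated yeast: growth inhibition determined.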

[8] = at 5.0 µM (retest, dose inferred, filed as 0.5)
[9] = at 50.0 µM (retest, dose inferred, filed as 5.0)

Measured: growth inhibition

O=C(O)C1(Cc2ccccc2)Cc2cc3c(cc2C1)CCC3
active: [1]; at 50.0 µM 90% | [2]; at 50.0 µM 87.2% | [3]; at 50.0 µM 89% | [4]; at 50.0 µM 89.7% | [5]; at 50.0 µM 84.8%
inactive: [1]; [8] 5% | [1]; [9] 5% | [2]; [8] 0% | [2]; [9] 0% | [3]; [8] 2% | [3]; [9] 2% | [4]; [8] -17% | [4]; [9] -17% | [5]; [8] 8% | [5]; [9] 8%

COc1cc2c(cc1O)CC[n+]1cc3c(OC)c(OC)ccc3cc1-2
inactive: [1]; at 50.0 µM -56% and 3.1% and -3% | [6]; at 50.0 µM -20% and -15.3% and 0.25% | [2]; at 50.0 µM -20.8% and 0.8% and 20.3% | [3]; at 50.0 µM 9.65% and 5.15% and -13.2% | [4]; at 50.0 µM -15.4% and -3.15% and 15.6% | [5]; at 50.0 µM -11.1% and -69.1% and 0%

COC1OC(C(O)CO)C(O)C(O)C1O (stereo unspecified)
inactive: [6]; at 50.0 µM 13.7% [middle of 4 runs] | [2]; at 50.0 µM 12.2% [middle of 4 runs] | [5]; at 50.0 µM 25.1% [middle of 4 runs]

COc1nc2nc(C(O)C(O)CO)cnc2c(=O)n1C (stereo unspecified)
inactive: [1]; at 50.0 µM -5.55% [middle of 4 runs] | [6]; at 50.0 µM -6.55% [middle of 4 runs] | [2]; at 50.0 µM -5.2% [middle of 4 runs] | [4]; at 50.0 µM 7.15% [middle of 4 runs]

OC1C(O)C(O)C(O)C(O)C1O (stereo unspecified)
inactive: [4]; at 50.0 µM 0.4% [middle of 5 runs] | [5]; at 50.0 µM 4.3% [middle of 5 runs]

CCC(C)C(NC(=O)CN)C(=O)O (stereo unspecified) (H-Gly-[ξI]-OH)
inactive: [1]; at 50.0 µM 6.95% [middle of 4 runs] | [6]; at 50.0 µM -3% [middle of 4 runs] | [5]; at 50.0 µM -17.8% [middle of 4 runs]

CSc1ccc(N2C(=O)CSC2=S)cc1Cl
inactive: [1]; [8] 27% | [2]; [8] 16% | [3]; [8] -1% | [3]; [9] -4% | [3]; at 50.0 µM 29.1% | [5]; [8] 31%
active: [1]; [9] 74% | [1]; at 50.0 µM 97.5% | [2]; [9] 79% | [2]; at 50.0 µM 95.2% | [5]; [9] 94% | [5]; at 50.0 µM 97%

COc1cccc2c1C(=O)c1c(O)c3c(c(O)c1C2=O)CC(O)(C(C)=O)CC3OC1CC(N)C(O)C(C)O1 (stereo unspecified)
inactive: [1]; [8] 25% | [1]; [9] 40% | [6]; [8] 12% | [6]; [9] 21% | [2]; [8] 20% | [2]; [9] 29% | [3]; [8] 14% | [3]; [9] 9% | [4]; [8] 36% | [4]; [9] 40% | [5]; [8] 23% | [5]; [9] 28%

OCC(O)C(O)C(O)C(O)C(/C=N/Nc1ccccc1)=N/Nc1ccccc1 (stereo unspecified)
active: [1]; [9] 91% | [3]; [9] 82% | [5]; [9] 86%
inactive: [1]; [8] -19% | [6]; [8] -5% | [6]; [9] 61% | [2]; [8] -39% | [2]; [9] 30% | [3]; [8] 2% | [4]; [8] -3% | [4]; [9] 54% | [5]; [8] 8%

Cc1ccc(S(=O)(=O)NC2CCCCCCC2)cc1
inactive: [1]; [8] 45% | [2]; [8] 42% | [2]; [9] 16% | [3]; [8] 48% | [3]; [9] 46% | [3]; at 50.0 µM 60% | [7]; at 1.2 µM -4% | [7]; at 3.7 µM -17% | [7]; at 11.0 µM -23% | [7]; at 33.0 µM 23% | [5]; [8] 40%
active: [1]; [9] 96% | [1]; at 50.0 µM 77% | [2]; at 50.0 µM 79% | [4]; [8] 97% | [4]; [9] 95% | [4]; at 50.0 µM 89.3% | [7]; at 100.0 µM 98% | [5]; [9] 99% | [5]; at 50.0 µM 82.8%

O=C(C(=Cc1ccccc1)C(=O)c1ccccc1)c1ccccc1
88% (active) and 51.6% (inactive): [4]; at 50.0 µM
90.5% (active) and 7.7% (inactive): [6]; at 50.0 µM
inactive: [1]; [8] 42% | [6]; [8] 54% | [3]; [8] 50% | [5]; [8] 69%
active: [1]; [9] 92% | [6]; [9] 95% | [3]; [9] 89% | [4]; [8] 84% | [4]; [9] 96% | [5]; [9] 94%
86.5% (active) and 21.2% (inactive): [1]; at 50.0 µM
87.8% (active) and 20.8% (inactive): [5]; at 50.0 µM
83.8% (active) and -79.9% (inactive): [3]; at 50.0 µM

O=C1CSC(=S)N1c1ccc(F)c(F)c1
active: [1]; [9] 90% | [1]; at 50.0 µM 97.5% | [2]; [9] 94% | [2]; at 50.0 µM 97% | [3]; at 50.0 µM 86.2% | [4]; [9] 92% | [4]; at 50.0 µM 96.3% | [5]; [9] 95% | [5]; at 50.0 µM 96.4%
inactive: [1]; [8] 4% | [2]; [8] 4% | [3]; [8] -3% | [3]; [9] 43% | [4]; [8] 0% | [5]; [8] -3%

COc1cccc2c1C(=O)c1c(O)c3c(c(O)c1C2=O)C[C@@](O)(C(C)=O)C[C@@H]3OC1CC(N)C(O)C(C)O1 (stereo partly specified)
inactive: [1]; [8] 32% | [6]; [8] -11% | [2]; [8] 8% | [3]; [8] 23% | [4]; [8] 7% | [5]; [8] 7%
active: [1]; [9] 91% | [6]; [9] 90% | [2]; [9] 93% | [3]; [9] 85% | [4]; [9] 93% | [5]; [9] 88%
